Screen size: about 63,000 compounds; about 1,100 (1.7%) were called active. For the sample, actives were picked, then their nearest neighbours and some compounds at random. Results with a measured potency or affinity are listed apart. Unmarked numbers belong to inactive results. No stated cut-off is given here; in the data, active means cytotoxicity above about 50%; inactive means the rest.
assay: cytotoxicity in HPDE-C7 cells, cell-based, fluorescence, HTS (AID 430); details: HPDE-C7 pancreatic duct cells viability, at 10 µM, stronger effect = higher value;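 further: cells exposed to compound for 48 hours before viability readout; 0% = vehicle and 100% = reference cytotoxic drug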

| SMILES | cytotoxicity |
| --- | --- |
| COc1cc2c(=O)n(Cc3ccco3)c(=O)n(CC(=O)c3ccc(Br)cc3)c2cc1OC | 86% (active) |
| Cc1ccccc1-n1c(C)nc2ccccc21 | -11.6% |
| CSCCC(NC(=O)OC(C)(C)C)C(=O)NC(CC(C)C)C(N)=O (centres undefined) | -35.4% |
| CCN1CCN(Cc2cc(=O)oc3cc(C)cc(C)c23)CC1 | 2.1% |
| CCOC(=O)Cn1nnnc1C(CC)N(Cc1cccs1)Cc1cc2cc(C)ccc2[nH]c1=O (centres undefined) | 7.5% |
| O=C1c2ccccc2C(=O)N1CCSc1nncs1 | -8.3% |
| CCS(=O)(=O)N1CCCC(C(=O)NCc2ccc3c(c2)OCO3)C1 (centres undefined) | -13.3% |
| COc1ccc(CCNc2c(C)c(C)nc3ncnn23)cc1 | 10% |
| CC(C)c1cc(C(=O)Nc2cccc(Cl)c2)no1 | 1.6% |
| C=CCNC(=O)CCCCC(=O)NCC=C | -16.1% |
| Cc1ccc(C(CC(=O)c2ccco2)SCCO)cc1 (centres undefined) | 99.5% (active) |
| Cc1cc(NS(=O)(=O)c2ccc(NC(=O)c3ccoc3C)cc2)nc(C)n1 | 2.9% |
| CN1C(=O)C2(c3ccccc31)N(C)CC(c1ccccn1)C21SC(=S)N(Cc2ccco2)C1=O (centres undefined) | -9.5% |
| CC(C)OCCCN1C(=O)c2[nH]nc(-c3ccccc3O)c2C1c1cccc(Cl)c1 (centres undefined) | -3.6% |
| COC(=O)CC(=O)CSc1nc2c(cc1C#N)CCCCC2 | 10.3% |
| CCOC(=O)N1CCN(C(=O)C(CC(C)C)NC(=O)C2CCCCC2)CC1 (centres undefined) | -6.8% |
| CSc1nc2cc(F)c(F)cc2n1C | -9.5% |
| Oc1ccc(CN2CCN(Cc3ccccc3)CC2)c2cccnc12 | 6.2% |
| O=C(NC1CCCCC1)c1ccc(Cn2cc(Br)cn2)o1 | -6.8% |
| O=C(CSc1n[nH]c(-c2ccccc2)n1)c1ccc(O)c(O)c1 | -0.1% |
| CCC1CCCCN1C(=O)COC(=O)c1ccc(S(=O)(=O)N2CCOCC2)cc1 (centres undefined) | -5% |
| O=C(CSc1nc2ccccc2c(=O)n1Cc1ccco1)NCc1ccccc1 | 58.8% (active) |
| CCn1c2ccccc2c2nnc(SCC(=O)NC(C(=O)OC)C(C)C)nc21 (centres undefined) | 0.5% |
| O=C1c2ccccc2C(=O)N1CCCc1nc(-c2cccnc2)no1 | 6.9% |
| O=C(CN(Cc1ccco1)C(=O)CNS(=O)(=O)c1ccccc1)NCc1ccc(F)cc1 | -1.3% |

| SMILES | cytotoxicity |
| --- | --- |
| CCc1ccccc1-n1cnc2cc(C(=O)O)ccc21 | -20.8% |
| O=C(c1ccco1)N1CCN(c2nc(C3CC3)nc3sc4c(c23)CCCC4)CC1 | 53.5% (active) |
| CC(=O)NC(C)C(=O)OCC(=O)c1ccc(Cl)s1 (centres undefined) | -1.2% |
| COc1cc(C2C(C(=O)c3ccc(C)o3)=C(O)C(=O)N2c2cc(C)on2)ccc1O (centres undefined) | -0.7% |
| COc1ccc2nc(Nc3nc(C)c(C(C)=O)s3)sc2c1 | 18.2% |
| O=C(CSc1nnnn1Cc1ccccc1)N1CCN(c2ccccc2)CC1 | 7.7% |
| Cc1ccc(-c2cc(-c3cccc(F)c3)n[nH]2)c(O)c1 | 2.1% |
| CCCCS(=O)CC(COc1ccc(Cl)cc1)OC(=O)c1ccccc1 (centres undefined) | -8.9% |
| O=C(Cc1cn2ccsc2n1)Nc1nc2c(s1)CN(Cc1ccccc1)CC2 | -4.7% |
| O=C(CN1C(=O)C2CC=C(Cl)CC2C1=O)N1CCOCC1 (centres undefined) | -3.5% |
| Nc1nonc1C(=O)NC(c1ccccc1)c1ccccc1 | 3.4% |
| CCc1ccc2[nH]c(=O)c(C(c3nnnn3CCOC)N3CCN(c4ccccc4F)CC3)cc2c1 (centres undefined) | -22% |
| CO[C@H]1C[C@@H]2CC[C@@H](C)[C@@](O)(O2)C(=O)C(=O)N2CCCC[C@H]2C(=O)O[C@H]([C@H](C)C[C@@H]2CC[C@@H](O)[C@H](OC)C2)CC(=O)[C@H](C)C=C(C)[C@@H](O)[C@@H](OC)C(=O)[C@H](C)C[C@H](C)C=CC=CC=C1C | 81.1% (active) |
| O=C(O)C1CC(=O)N(Cc2ccccc2)C1 (centres undefined) | -5.6% |
| CCOc1ccc(N(CC(=O)Nc2ccc(C)cc2)S(=O)(=O)c2c(C)noc2C)cc1 | 1.8% |
| Cc1ccc(C)c(OCC(=O)Nc2ccc3c(c2)OCO3)c1 | -6.1% |
| N#C/C(=C(/O)CN1CCOCC1)c1nc2ccccc2s1 | 1.3% |
| CCc1cc2c(=O)c(-c3ccc4c(c3)OCCO4)coc2cc1OC(=O)c1ccco1 | 56.6% (active) |
| c1ccc(COc2ccc(Nc3ncnc4nc[nH]c34)cc2)cc1 | -3.8% |
| CC1CCCCN1S(=O)(=O)c1coc(C(N)=O)c1 (centres undefined) | -2.9% |
| Cc1[nH]c(=O)[nH]c(=O)c1NC(=O)CSc1ncccc1-c1nc2ccccc2[nH]1 | 3% |
| CCOC(=O)C1CCN(C(=O)c2sc3nc(-c4ccccc4)cn3c2C)CC1 | -0.3% |
| c1ccc(-c2nc(NC3CC3)nc(-n3ccnc3)n2)cc1 | 9.6% |
| Cc1ccc(-c2nn3c(C)nnc3s2)cc1NC(=O)c1ccc(OC(C)C)cc1 | -1% |
| O=C(NCC1CCCO1)C1CCCN(S(=O)(=O)c2cccc3nsnc23)C1 (centres undefined) | -15% |

| SMILES | cytotoxicity |
| --- | --- |
| CNC(=O)CCn1nc(-c2ccc(Cl)cc2)c2ccccc2c1=O | 10.8% |
| CCCCn1c(NC(=O)c2ccc(F)cc2)c(C#N)c2nc3ccccc3nc21 | 73.6% (active) |
| CCOc1ccc(-c2nnc3n2N=C(c2ccc(OC)cc2)CS3)cc1 | 0.1% |
| O=C(NC1CCCc2ccccc21)C1CCN(S(=O)(=O)c2cccc3nonc23)CC1 (centres undefined) | -29.1% |
| COc1cc(C(=O)Oc2c(CN3CCOCC3)cc(Cl)c3cccnc23)cc(OC)c1OC | 29% |
| CCOC(=O)N1CCC(N2CCN(S(=O)(=O)c3ccc(NC(C)=O)cc3)CC2)CC1 | -12.8% |
| Cc1ccc(-c2nc3ccccc3o2)cc1NC(=O)c1ccc2c(c1)OCO2 | -10% |
| O=C(O)C1C2C=CC(C2)C1C(=O)Nc1ccc(C(=O)N2CCCCC2)c(Cl)c1 (centres undefined) | -20.1% |
| Cc1ccc(-n2ncc3c(N4CCCC4)ncnc32)c(C)c1 | -2.3% |
| O=C(CN1C(=O)CSc2ccccc21)NCCC1=CCCCC1 | -11% |
| O=C(Nc1c(C(=O)N2CCCCC2)cnn1-c1ccccc1)c1ccco1 | -10.4% |
| COc1ccc(OC)c(-c2cc(C(=O)Nc3c(C)nn(Cc4ccc(Cl)cc4)c3C)no2)c1 | 17.1% |
| Cc1csc2ncc(C(=O)Nc3ccccc3Cl)c(=O)n12 | -6.7% |
| COc1cc(C2Nc3cccc4cccc(c34)N2)ccc1OC(C)=O | 41.1% |
| CC(=O)Nc1nc2ccc(Br)cc2s1 | -11.8% |
| COc1ccc(NS(=O)(=O)c2ccc3oc4ccccc4c3c2)cn1 | 25.3% |
| Cc1noc(C(=O)Nc2ccc3c(c2)OCO3)c1Cl | 19.1% |
| COc1ccc(C2C(C#N)=C(N)Oc3cc(O)ccc32)cc1OC (centres undefined) | -6.7% |
| CCN(c1cccc(C(F)(F)F)c1)S(=O)(=O)c1ccc2c(c1)CCN2C(C)=O | 59.5% (active) |
| CCS(=O)(=O)CCSc1nc2ccccc2o1 | -9.3% |
| COc1ccccc1-c1nnc2sc(-c3ccc(N(C)C)cc3)nn12 | 44.4% |
| CCOC(=O)c1c(C)oc2c1c(C(c1cccnc1)N1CCN(C)CC1)c(O)c1ccccc12 (centres undefined) | 112% (active) |
| COc1ccccc1-c1cc(C(=O)Nc2c(F)cc(F)cc2Br)no1 | -10.6% |
| C=CCn1c(C)cc(C(=O)CSc2nnc(Cc3ccccc3)o2)c1C | -20.7% |
| COc1cc2nc(NC(=O)c3ccccc3)[nH]c(=O)c2cc1OC | 13.3% |

| SMILES | cytotoxicity |
| --- | --- |
| COc1ccc(-n2ncc3c(N4CCN(c5cc(C)ccc5C)CC4)ncnc32)cc1 | 1.5% |
| Cc1cc(N2C(=O)C(=O)/C(=C(/O)c3ccc(F)cc3)C2c2cccc(Br)c2)no1 (centres undefined) | 71.5% (active) |
| CCc1ccc2[nH]c(=O)c(CN(Cc3ccc(OC)cc3)Cc3nnnn3CCOC)cc2c1 | 9.3% |
| O=C(Cc1ccc(S(=O)(=O)N2CCOCC2)s1)Nc1ccc2c(c1)CCC2 | 3.3% |
| COc1cccc(-c2nnc(NC(=O)c3ccc(S(=O)(=O)N4CC(C)OC(C)C4)cc3)o2)c1 (centres undefined) | -5.9% |
| CCOC(=O)N1CCN(C(=O)CSc2nnc(-c3cccc(OC)c3)o2)CC1 | -7.7% |
| C=CCn1c(=O)c(C(=O)Nc2nnc(C)s2)c(O)c2ccccc21 | 7.8% |
| CCN(C(=O)CCS(=O)(=O)c1ccc(Br)cc1)c1ccc2c(c1)OCO2 | 8.6% |
| COC(=O)c1ccsc1NC(=O)c1ccc(Cl)s1 | -0.2% |
| CCc1nnc(NC(=O)c2ccc(S(=O)(=O)N(CCOC)CCOC)cc2)o1 | -20.2% |
| CCOc1ccc(-c2n[nH]c(C)c2Oc2ccc(OC)cc2)c(O)c1 | 5.9% |
| c1cncc(-c2nnc(SCc3nc4ccccc4[nH]3)o2)c1 | -14.6% |
| O=C(Nc1nnc(-c2ccccc2Cl)o1)c1ccc(S(=O)(=O)N2CCCCCC2)cc1 | 53.6% (active) |
| O=C(COc1cccc(-n2cnnn2)c1)N1CCOCC1 | 18.5% |
| O=C(c1ccccc1)N1CCCOC1c1ccccc1 (centres undefined) | 2.4% |
| COCCOC(=O)c1c(C)oc2ccc(NS(=O)(=O)c3ccccc3)cc12 | 12.7% |
| COCCNC(=O)c1c(N)n(-c2cccc(C)c2)c2nc3ccccc3nc12 | 9.2% |
| Cc1ccc(C)c(CN2C(=O)C3(OCCCO3)c3ccccc32)c1 | -1.3% |
| COc1ccc(CN(CC2CCCO2)S(=O)(=O)c2ccc(C(=O)O)cc2)cc1OC (centres undefined) | 8.1% |
| CCOc1cccc(-n2nnnc2-c2ccc(OC)cc2)c1 | 56.8% (active) |
| Cc1cc(NCCCN2CCOCC2)n2ncc(-c3ccc(Cl)cc3)c2n1 | 11.9% |
| Cc1ccc(C)c(Cn2c(=O)n(CCCC(=O)NCc3ccco3)c(=O)c3ccccc32)c1 | 60.2% (active) |
| COC(=O)CC1=NC(=O)CS1 | 0.6% |
| COc1cccc(-c2nnc(NC(=O)c3ccccc3Br)o2)c1 | 22.6% |
